This excerpt belongs to a sample that is enriched for the strongest signals.
Columns and labels:
Assay in all cases: glycan array binding signal (z-score within array); higher = stronger binding
Details in all cases: glycan notation: IUPAC condensed, linker removed
[1] = target: Fuc(a1-2)Gal(b1-3)GalNAc(b1-4)[Neu5Ac(a2-3)]Gal(b1-4)Glc
Summary of the method: (§1)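 From the Consortium for Functional Glycomics database, 3228 arrays were curated, keeping only those whose protein sequence was available. Binding is given as a within-array Z-score averaged across arrays sharing a protein sequence and across linkers. Negative Z-scores can be read as non-binding.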

[2] = target: Fuc(a1-2)Gal(b1-3)[Fuc(a1-4)]GlcNAc
Summary of the method: as §1

[3] = target: Fuc(a1-2)Gal(b1-4)GlcNAc(b1-2)[Fuc(a1-2)Gal(b1-4)GlcNAc(b1-4)]Man(a1-3)[Fuc(a1-2)Gal(b1-4)GlcNAc(b1-2)Man(a1-6)]Man(b1-4)GlcNAc(b1-4)GlcNAc
Summary of the method: as §1

[4] = target: Fuc(a1-2)Gal(b1-4)[Fuc(a1-3)]GlcNAc(b1-3)Gal(b1-4)[Fuc(a1-3)]GlcNAc
Summary of the method: as §1

[5] = target: Fuc(a1-2)Gal3S(b1-4)GlcNAc
Summary of the method: as §1

[6] = target: Fuc(a1-2)[Gal(a1-3)]Gal(b1-4)[Fuc(a1-3)]GlcNAc(b1-3)GalNAc
Summary of the method: as §1

[7] = target: Fuc(a1-2)[GalNAc(a1-3)]Gal(b1-3)GlcNAc(b1-2)Man(a1-3)[Fuc(a1-2)[GalNAc(a1-3)]Gal(b1-3)GlcNAc(b1-2)Man(a1-6)]Man(b1-4)GlcNAc(b1-4)[Fuc(a1-6)]GlcNAc
Summary of the method: as §1

[8] = target: Gal(a1-2)Gal
Summary of the method: as §1

[9] = target: Gal(a1-3)Gal(b1-3)[Fuc(a1-4)]GlcNAc(b1-2)Man(a1-3)[Gal(a1-3)Gal(b1-3)[Fuc(a1-4)]GlcNAc(b1-2)Man(a1-6)]Man(b1-4)GlcNAc(b1-4)GlcNAc
Summary of the method: as §1

[10] = target: Gal(a1-3)Gal(b1-4)GlcNAc
Summary of the method: as §1

[11] = target: Gal(a1-4)Gal(b1-4)GlcNAc
Summary of the method: as §1

[12] = target: Gal(b1-3)GlcNAc(b1-2)Man(a1-3)[GlcNAc(b1-4)][Gal(b1-3)GlcNAc(b1-2)Man(a1-6)]Man(b1-4)GlcNAc(b1-4)GlcNAc
Summary of the method: as §1

[13] = target: Gal(b1-3)GlcNAc(b1-3)Gal(b1-4)[Fuc(a1-3)]GlcNAc
Summary of the method: as §1

[14] = target: Gal(b1-4)GlcNAc(b1-2)Man(a1-6)[GlcNAc(b1-2)Man(a1-3)]Man(b1-4)GlcNAc(b1-4)GlcNAc
Summary of the method: as §1

[15] = target: Gal(b1-4)GlcNAc(b1-3)Gal(b1-4)GlcNAc(b1-2)[Gal(b1-4)GlcNAc(b1-3)Gal(b1-4)GlcNAc(b1-6)]Man(a1-6)[Gal(b1-4)GlcNAc(b1-3)Gal(b1-4)GlcNAc(b1-2)Man(a1-3)]Man(b1-4)GlcNAc(b1-4)GlcNAc
Summary of the method: as §1

[16] = target: Gal(b1-4)GlcNAc(b1-3)Gal(b1-4)GlcNAc(b1-3)Gal(b1-4)GlcNAc(b1-3)Gal(b1-4)GlcNAc(b1-2)Man(a1-3)[Gal(b1-4)GlcNAc(b1-3)Gal(b1-4)GlcNAc(b1-3)Gal(b1-4)GlcNAc(b1-3)Gal(b1-4)GlcNAc(b1-2)Man(a1-6)]Man(b1-4)GlcNAc(b1-4)[Fuc(a1-6)]GlcNAc
Summary of the method: as §1

[17] = target: Gal(b1-4)GlcNAc(b1-3)Gal(b1-4)GlcNAc(b1-3)Gal(b1-4)GlcNAc(b1-3)Gal(b1-4)GlcNAc(b1-3)Gal(b1-4)GlcNAc(b1-2)Man(a1-3)[Gal(b1-4)GlcNAc(b1-3)Gal(b1-4)GlcNAc(b1-3)Gal(b1-4)GlcNAc(b1-3)Gal(b1-4)GlcNAc(b1-3)Gal(b1-4)GlcNAc(b1-2)Man(a1-6)]Man(b1-4)GlcNAc(b1-4)[Fuc(a1-6)]GlcNAc
Summary of the method: as §1

[18] = target: Gal(b1-4)GlcNAc(b1-3)Gal(b1-4)GlcNAc(b1-3)Gal(b1-4)GlcNAc(b1-3)Gal(b1-4)GlcNAc(b1-3)Gal(b1-4)GlcNAc(b1-2)[Gal(b1-4)GlcNAc(b1-3)Gal(b1-4)GlcNAc(b1-3)Gal(b1-4)GlcNAc(b1-3)Gal(b1-4)GlcNAc(b1-3)Gal(b1-4)GlcNAc(b1-6)]Man(a1-6)[Gal(b1-4)GlcNAc(b1-3)Gal(b1-4)GlcNAc(b1-3)Gal(b1-4)GlcNAc(b1-3)Gal(b1-4)GlcNAc(b1-3)Gal(b1-4)GlcNAc(b1-2)Man(a1-3)]Man(b1-4)GlcNAc(b1-4)[Fuc(a1-6)]GlcNAc
Summary of the method: as §1

[19] = target: Gal(b1-4)GlcNAc(b1-6)GalNAc
Summary of the method: as §1

[20] = target: Gal(b1-4)GlcNAc6P
Summary of the method: as §1

[21] = target: Gal3S(b1-3)GalNAc
Summary of the method: as §1

[22] = target: GalNAc(a1-3)GalNAc(b1-3)Gal(a1-4)Gal(b1-4)Glc
Summary of the method: as §1

[23] = target: GalNAc(b1-4)GlcNAc(b1-2)Man(a1-3)[GalNAc(b1-4)GlcNAc(b1-2)Man(a1-6)]Man(b1-4)GlcNAc(b1-4)GlcNAc
Summary of the method: as §1

[24] = target: GalNAc3S(b1-4)GlcNAc3S
Summary of the method: as §1

[25] = target: Glc(a1-6)Glc(a1-6)Glc
Summary of the method: as §1

B1: LICBM33A (Lactococcus lactis), Q9CE94 (protein)
chain: MKKLLTGLLVAAGLLSVSLLIKTDTVSAHGYVQSPPARGYQGQLDSQSLGWTAAFNIYGNVISNPQSLEAPKGFPECGPADGRIASANGGLGQIGDFVLDNQTSSRWKKTSISTGSNIFTWKYTAPHKTTKWHYYMTKTGWDQNAPLKHSELELIGTINHDGSPATNNLSHTINIPTDRSGYHIVLAVWDVADTSNAFYNVIDINVNNKNASSQVFGPFL
B1 was tested, and the “glycan array binding signal (z-score)” value [1] was -0.276, the “glycan array binding signal (z-score)” value [2] was -0.377 and the “glycan array binding signal (z-score)” value [3] was 6.68. For the same binder, the “glycan array binding signal (z-score)” value [4] was -0.587, the “glycan array binding signal (z-score)” value [5] was 3.62 and the “glycan array binding signal (z-score)” value [6] was -1.52. The “glycan array binding signal (z-score)” value [7] was -0.211, the “glycan array binding signal (z-score)” value [8] was -0.28 and the “glycan array binding signal (z-score)” value [9] was -0.268. For the same binder, the “glycan array binding signal (z-score)” value [10] was -0.436, the “glycan array binding signal (z-score)” value [11] was 0.111 and the “glycan array binding signal (z-score)” value [12] was -0.473. For the same binder, the “glycan array binding signal (z-score)” value [13] was -0.324, the “glycan array binding signal (z-score)” value [14] was -0.512 and the “glycan array binding signal (z-score)” value [15] was 0.114. For the same binder, the “glycan array binding signal (z-score)” value [16] was 4.11, the “glycan array binding signal (z-score)” value [17] was 6.2 and the “glycan array binding signal (z-score)” value [18] was 6.18. The “glycan array binding signal (z-score)” value [19] was -0.959, the “glycan array binding signal (z-score)” value [20] was 0.236 and the “glycan array binding signal (z-score)” value [21] was -0.215. For the same binder, the “glycan array binding signal (z-score)” value [22] was -0.96, the “glycan array binding signal (z-score)” value [23] was -0.578 and the “glycan array binding signal (z-score)” value [24] was -0.284. For the same binder, the “glycan array binding signal (z-score)” value [25] was 0.839.
